High-throughput results: PubChem, several laboratories
A1 inh: caspase 3/7 activation in MEF A1-2A-BIM cells, primary screen, A1 inhibitor project, cell-based, luminescence, HTS; 0.066% of 330,000 active; Caspase-Glo 3/7 luminescence, 3 h; percent of clofoctol response, vehicle zero; caspase activation, % (test concentration not listed);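 active = over half of replicate activation scores above 10%, or exactly half above 10 with the replicate mean above 10; inconclusive = replicate mean below 10 yet half the replicates above 10; inactive = over half of replicates below 10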
GSIS activator: GLuc luminescence reporter in INS-1E cells, primary screen for activators of glucose-dependent secretion of insulin. activation, % at 16.6 µM. AID 743287, 2014. INS-1E GLuc reporter insulin secretion, 2-3 h. 0.61% of 370,000 active;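 active = lowest replicate activation of at least 40%, so every replicate reaches that level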;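 note: 0% = median of neutral control wells and 100% = median of IBMX positive control wells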
Neddyl block: inhibitors of cullin neddylation, primary screen, biochemical, TR-FRET, uHTS, NAE and Ubc12; 0.58% of 360,000 active; NEDD8-conjugating enzyme Ubc12 (Homo sapiens) + NEDD8-activating enzyme E1 regulatory …; inhibition, % at 25 µM; in the data active = inhibition above about 36%
Target sequence (P61081 whole entry, looked up): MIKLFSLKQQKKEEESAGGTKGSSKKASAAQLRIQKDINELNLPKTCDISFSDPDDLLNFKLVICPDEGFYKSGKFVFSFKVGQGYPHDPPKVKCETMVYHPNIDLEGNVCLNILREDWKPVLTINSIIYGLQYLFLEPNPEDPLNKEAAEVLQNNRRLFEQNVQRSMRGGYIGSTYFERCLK
Target sequence (Q13564 whole entry, looked up): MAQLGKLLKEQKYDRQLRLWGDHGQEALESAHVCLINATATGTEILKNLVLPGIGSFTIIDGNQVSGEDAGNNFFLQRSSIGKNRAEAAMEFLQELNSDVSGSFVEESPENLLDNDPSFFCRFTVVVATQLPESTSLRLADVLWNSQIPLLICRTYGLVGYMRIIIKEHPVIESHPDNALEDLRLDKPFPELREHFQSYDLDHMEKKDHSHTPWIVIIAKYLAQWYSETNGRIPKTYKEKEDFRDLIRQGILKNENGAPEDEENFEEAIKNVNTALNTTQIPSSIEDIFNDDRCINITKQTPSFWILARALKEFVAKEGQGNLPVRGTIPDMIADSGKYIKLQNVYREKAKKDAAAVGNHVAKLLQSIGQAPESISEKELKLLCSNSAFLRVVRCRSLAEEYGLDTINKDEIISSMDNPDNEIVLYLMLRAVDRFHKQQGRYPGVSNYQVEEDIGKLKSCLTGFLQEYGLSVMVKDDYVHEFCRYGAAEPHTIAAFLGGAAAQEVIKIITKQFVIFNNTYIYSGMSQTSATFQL
Vif imaging: HIV Vif self-association inhibitors, primary screen, imaging, HEK293T, single point | inhibition, % at 7.49 µM | HEK293T cells, Vif self-association by quenched fluorescence, 24 h | 0.35% of 340,000 active; in the data active = inhibition above about 50%, passing the limit was not always enough; inconclusive = no clear call, values can overlap the other calls; inactive = below about 31%
dFosB activator: activators of delta FosB homodimer, primary screen, biochemical, fluorescence polarization, TAMRA-CDK5 oligo, single point. Protein FosB (Mus musculus), P13346. purified delta FosB; percent of positive-control signal above neutral wells. activation, % at 25 µM. 0.99% of 340,000 active. AID 493131, 2011;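 active = mean activation above about 17%, with every replicate also reaching it, limit read from the data, passing the limit was not always enough; inconclusive = only one of the two conditions met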
* hit, by the source's call; i = inactive; ? = inconclusive; / = no result shown; ! = not active in a repeat. In the library only some 1.9% were active in any assay of this set; here they are far more common.

SMILES | A1 inh | GSIS activator | Neddyl block | Vif imaging | dFosB activator
COCC(=O)N1CC(=O)N2[C@@H](CO)[C@@H](c3ccc(-c4cccnc4)cc3)[C@@H]2C1 | / | 16 | / | / | /
O=C(COC(=O)c1cc(Cl)ccc1[N+](=O)[O-])NC1CC1 | -1 | 6 | -38 | 56* | 0
C[C@H](CO)N1C[C@H](C)[C@@H](CN(C)CC2CCCCC2)Oc2c(NC(=O)c3cnccn3)cccc2C1=O | / | 4 | / | / | /
COC(=O)[C@H]1[C@H](CO)[C@H]2Cn3c(cccc3=O)[C@H]2N1C(=O)C1CCCC1 | / | -6 | / | / | /
O=C(NCc1ccccc1)c1ccc(C(=O)N(C2CCCCC2)C2CCCCC2)cc1 | ? | / | 5 | / | -13
O=C(C[C@@H]1CC[C@@H]2[C@H](COC[C@@H](O)CN2CC2CCOCC2)O1)N1CCOCC1 | / | 6 | / | / | /
Fc1ccc(-c2ccc(C3[C@@H]4CN(Cc5ccccc5)C[C@H]3N4)cc2)cc1 (stereo partly specified) | / | 75*! | / | / | /
Cn1cnc([N+](=O)[O-])c1S(=O)(=O)c1cccc(Cl)c1 | 7.8* | 104* | 9 | -3 | -3
COC(=O)c1ccccc1NC(=O)c1ccc(Cn2cc(Cl)cn2)o1 | 0 | / | 10 | / | -7
COc1ccccc1OCCn1cc(/C=C(\C#N)C(=O)NCc2ccco2)c2ccccc21 | 2 | -7 | 14 | -5 | 0
C=C(C)CSc1nc2ncc(Cl)cc2[nH]1 | 0 | / | 1 | 69* | 4
CC1(C(=O)NCC2CCCCC2)CCN1CCc1ccccc1 (stereo unspecified) | / | 80* | 3 | -1 | /
COc1cc2[nH]c3c(Cl)ncnc3c2cc1OC | -2 | 54* | 20 | 1 | -1
COc1ccc(OCc2nnc3n2N=C(c2ccc(OC)cc2)CS3)cc1 | -1 | 45* | -15 | 4 | -19
CN1C(=O)C2C3c4ccccc4C(c4ccccc43)[C@@H]2C1=O (stereo partly specified) | 1 | 71* | -2 | -10 | 0
NC(c1csc(Nc2ccc(C(F)(F)F)cn2)n1)C1CCCCC1 (stereo unspecified) | / | 533* | 9 | 0 | /
COc1cc(OC)cc(-c2c(C#Cc3ccsc3)c3cc(-c4ccc5[nH]ccc5c4)ccc3n2C)c1 | 1 | -2 | 11 | 2 | 23*
COCC(=O)Nc1ccc2c(c1)OC[C@H](C)N(Cc1ccccc1F)C[C@@H](C)[C@H](OC)CN(C)C2=O | / | -6 | / | / | /
Cc1cccc(OCC(=O)Nc2ccc(N3CCCC3)cc2)c1C | 1 | -1 | 6 | 9 | 47*
CN(C)S(=O)(=O)c1cccc(NC(=O)c2cc3c(=O)n4ccccc4nc3s2)c1 | 1 | 1 | 61* | -7 | -15
CCSc1nc2c(c(-c3ccc(C)o3)c1C#N)CCCC2 | 3 | / | -3 | -8 | -2
COC(=O)c1ccccc1-c1c2ccc(=N)cc-2oc2cc(N)ccc12 | 2 | -28 | i | -4 | 88*
Cc1ccc(NC(=O)Cn2nnc(C(=O)NCc3cccs3)c2N)c(C)c1 | 0 | -9 | 4 | 2 | 13
CCCCCN=C(N)N/N=C/c1c[nH]c2ccc(OC)cc12 | 0 | / | 8 | 81* | 18*
CNc1ccc(Br)cc(C(=O)/C=C/c2cccc(OC)c2OC)c1=O | 1 | / | 9 | 75* | 0
SMILES | A1 inh | GSIS activator | Neddyl block | Vif imaging | dFosB activator
CC(=O)c1ccc(OCC(=O)N(C2CCCCC2)C2CCS(=O)(=O)C2)cc1 (stereo unspecified) | 0 | 54* | 2 | 19 | 12
COc1ccc(S(=O)(=O)Nc2ccc3c(c2)CC(=O)N([C@@H](C)CO)C[C@@H](C)[C@H](CN(C)Cc2ccc(C(=O)O)cc2)O3)cc1 | / | 9 | / | / | /
CC(=O)Nc1cccc(-c2nc3ccccc3[nH]2)c1 | 0 | / | 24 | -5 | -12
CN(C)CC(=O)N[C@@H]1CC[C@H](CC(=O)NCc2ccccc2F)O[C@H]1CO | / | 8 | / | / | /
C[C@@H]1CN([C@@H](C)CO)S(=O)(=O)c2ccc(C#CC(C)(C)O)cc2O[C@@H]1CN(C)C(=O)C1CCCCC1 | / | -5 | / | / | /
CC(C(=O)Nc1ccc2[nH]c(=O)[nH]c2c1)N1CCN(Cc2ccc3c(c2)OCO3)CC1 (stereo unspecified) | 1 | 60* | 8 | -3 | 2
COc1ccc2c3c(n(C)c2c1)[C@@H](CO)N(C(=O)Nc1ccc(F)cc1)CC31CCN(S(=O)(=O)c2cccc(F)c2)CC1 | / | -2 | / | / | /
O=C(Nc1nc2cc3c(cc2s1)OCCO3)c1ccco1 | -1 | / | 43* | 0 | 2
CCOc1ccc(CCNC(=O)COC(=O)c2nc(Cl)ccc2Cl)cc1OCC | 0 | 44* | 5 | 1 | -7
Cc1cccn2cc(CNS(=O)(=O)c3ccc4ccccc4c3)nc12 | 0 | 65* | 5 | -5 | -2
CN1CCc2c(sc(NC(=O)c3cc(Cl)sc3Cl)c2C(N)=O)C1 | -1 | -1 | 16 | 161* | /
Cc1ccc2sc(-c3ccc(NC(=O)c4cc(-n5cnnc5)ccc4Cl)cc3)nc2c1 | -1 | 119* | 30 | -22 | -2
COc1nc(NCCc2ccc(OC)c(OC)c2)nc(OC)n1 | -1 | / | 3 | -1 | -6
CNC[C@@H]1Oc2ccc(NC(=O)Nc3cccc4ccccc34)cc2CC(=O)N([C@H](C)CO)C[C@H]1C | / | -1 | / | / | /
CCc1ccc2[nH]c3nc(SCc4nnc(-c5ccccc5)o4)nnc3c2c1 | 1 | / | 5 | -3 | 8
CCN(c1ccccc1)S(=O)(=O)c1ccc(NC(=O)c2nc(S(C)(=O)=O)ncc2Cl)cc1 | -2 | / | -1 | 7 | -6
Cc1ccc(Nc2nc(N)nc(-c3oc4ccccc4c3C)n2)cc1 | 1 | / | 34 | 28 | 76*
COc1ccccc1CCn1cnc(-c2cccc(F)c2)c1C(C)C | / | 64* | / | / | /
CC/C(=N/Nc1cccc(C)c1)c1cnnc(SC)n1 | 1 | 31 | 3 | 82* | -6
CC(C)(C)[S@@](=O)N1Cc2cc(C(=O)NCCN3CCCC3)nc(-c3cccc(-c4cccc(C#N)c4)c3)c2[C@H]1CCO | / | -1 | / | / | /
Cc1cc(C)n(CC(O)Cn2c3ccccc3c3ccccc32)c(=O)n1 (stereo unspecified) | 0 | / | 16 | 10 | -1
O=C(c1cccc(F)c1)N1CCCCN2[C@H](CO)[C@H](c3ccc(-c4cccnc4)cc3)[C@@H]2C1 | / | 11 | / | / | /
COc1cc(CN2CCc3ccccc3C2)ccc1O | 33* | 77* | 1 | -1 | 5
Cc1cc(C)c2[nH]c(O)c(N=NC(=S)NCC3CCCO3)c2c1 (stereo unspecified) | 3 | 69* | -14 | -5 | -7
CCN1CCN(c2c(/C=C3\SC(=S)N(Cc4ccco4)C3=O)c(C)c(C#N)c(=O)n2C)CC1 | 1 | / | 4 | 8 | 56*
Cn1c(=O)[nH]c(=O)c2c1nc(SCC(O)CCl)n2Cc1ccccc1 (stereo unspecified) | 0 | 41* | -8 | 0 | 9
